Experimental findings from PubChem BioAssay are described below.

Assay [1] is described as follows: binders of probe aFSTL3 on microarray, primary screen, stem cell growth factor project, biochemical, small-molecule microarray, fluorescence 635/667 (AID 1064).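 Also: measures binding of the biotinylated anti-FSTL3 antibody to printed compounds.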 Conditions: higher = more signal.
Assay [2] can be described thus: binders from COS7 lysate, DM2A8 probe, primary screen, torsin A project, cell lysate, small-molecule microarray, fluorescence 635/667 (AID 1065). The settings on record: higher = more signal, COS7 lysate expressing mutant human TOR1A.
Assay [3] is described as follows: binders of probe aFGF2 on microarray, primary screen, stem cell growth factor project, biochemical, small-molecule microarray, fluorescence 635/667 (AID 1067).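 Also: measures binding of biotinylated aFGF2 protein to printed compounds on slides; z-score merges feature fluorescence and signal-to-noise across triplicate slides.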 Conditions: higher = more signal.
Assay [4] is described as follows: binders of probe aFGF10 on microarray, primary screen, stem cell growth factor project, biochemical, small-molecule microarray, fluorescence 635/667 (AID 1071).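 Also: score merges 667 nm spot intensity and signal to noise from triplicate slides.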 The settings on record: higher = more signal.
Assay [5] deals with Neurogenic locus notch homolog protein 2 (Homo sapiens) (UniProt Q04721). The assay is described as follows: Notch2 binders on small-molecule microarrays, primary screen, biochemical, small-molecule microarray, 635 nm fluorescence, stem cell growth factors (AID 1073). Conditions: Notch2 binding, higher = more signal.
In assay [6] the target is Pro-neuregulin-1, membrane-bound isoform (Homo sapiens) (UniProt Q02297). The assay is described as follows: NRG1 binders on small-molecule microarrays, primary screen, psychiatric disease protein project, biochemical, small-molecule microarray, fluorescence 635/667 (AID 1075).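 Also: score combines 667 nm spot fluorescence with signal to noise.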 The settings on record: NRG1 binding, 635 nm fluorescence, higher = more signal.
Assay [7] relates to Neuregulin-1 EGF-like domain. The assay is described as follows: binders of neuregulin-1 EGF-like domain, primary screen, biochemical, small-molecule microarray, 635 nm fluorescence (AID 1081).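 Also: binding of the protein to compounds printed on small-molecule microarray slides.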 The settings on record: small-molecule microarray binding, higher = more signal.
Assay [8] in a line: FRG1 promoter luciferase signal modulators, primary screen, FRG1 inhibition for FSHD, cell-based, C2C12 myotubes, firefly/Renilla luciferase, luminescence (AID 1084). Conditions: higher = more signal, called active from +8 up or from −8 down.
A short description of assay [9]: binders of probe aFST on microarray, primary screen, stem cell growth factor project, biochemical, small-molecule microarray, fluorescence 635/667 (AID 1086).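 Also: score merges 667 nm fluorescence with signal-to-noise of each printed compound spot.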 Conditions: higher = more signal.
The nature of assay [10]: binders of probe aHhip on microarray, primary screen, stem cell growth factor project, biochemical, small-molecule microarray, fluorescence 635/667 (AID 1087).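 Also: score merges spot fluorescence at 667nm with spot signal to noise ratio.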 The settings on record: higher = more signal.
Assay [11] deals with PRMT1 (protein arginine N-methyltransferase 1). As to the kind of experiment: PRMT1 binders on small-molecule microarrays, primary screen, biochemical, small-molecule microarray, 635 nm fluorescence (AID 1088).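 Also: binding of Prmt1 protein to compounds spotted on small-molecule microarray slides.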 Conditions: small-molecule microarray binding, higher = more signal.
The nature of assay [12]: yeast growth modulation, basal conditions, primary screen, YJM789 clinical isolate, OD600, 24 h (AID 1089).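 Also: growth of clinical yeast isolate S. cerevisiae YJM 789 seeded 1000 cells per well; test concentration not given here.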 Conditions: S. cerevisiae YJM789 growth, higher = more signal, called active from +8 up or from −8 down.
Assay [13] in a line: fission yeast growth modulation, primary screen, strain 972, OD600, 24 h, no modulator (AID 1090).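 Also: basal condition with compound alone and no growth modifier present; test concentration not given here.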 Conditions: S. pombe 972 growth, higher = more signal, called active from +8 up or from −8 down.
Assay [14] can be described thus: S. cerevisiae growth modulation with rapamycin, primary screen, strain BY4716, OD600, 96 h (AID 1091). Also: test concentration not given here. The settings on record: higher = more signal, called active from +8 up or from −8 down.
In assay [15] the target is Torsin-1A-interacting protein 2 (Homo sapiens) (UniProt Q8NFQ8). As to the kind of experiment: LULL1 binders on small-molecule microarray, primary screen, cell lysate, human LULL1 lysate, 635/667 nm fluorescence (AID 1092).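 Also: probe is lysate of COS7 cells overexpressing human LULL1; score merges per-feature 667 nm fluorescence with signal-to-noise.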 The settings on record: hLULL1 lysate binding, 635 nm fluorescence, higher = more signal.
Assay [16] can be described thus: E. coli growth modulation, two-sided OD650, primary screen, E. coli filamentation project, strain DRC41, 24 h (AID 1093).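 Also: MC1000 strain lacking acrAB efflux and sulA so SOS filamentation is blocked; test concentration not given here.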 Conditions: OD650, 24 h, higher = more signal, called active from +8 up or from −8 down.
The nature of assay [17]: small-molecule microarray binders of probe aLefty2, primary screen, biochemical, biotinylated probe, 635/667 nm fluorescence (AID 1094).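 Also: score merges spot fluorescence near 667 nm with spot signal-to-noise ratio.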 Conditions: higher = more signal.
The test system of assay [18] is Noggin (protein binding on small-molecule microarray). The assay is described as follows: Noggin binders on small-molecule microarray, primary screen, biochemical, 635/667 nm fluorescence (AID 1095).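 Also: score merges 667 nm feature fluorescence with signal to noise over triplicate slides.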 Conditions: 635 nm fluorescence, higher = more signal.
The target of assay [19] is Neurogenic locus notch homolog protein 3 (Homo sapiens) (UniProt Q9UM47). As to the kind of experiment: NOTCH3 binders on small-molecule microarray, primary screen, biochemical, 635/667 nm fluorescence (AID 1096). Conditions: NOTCH3 binding, 635 nm fluorescence, higher = more signal.
Assay [20] can be described thus: small-molecule microarray binders of probe aEGFR, primary screen, biochemical, biotinylated probe, 635/667 nm fluorescence (AID 1097).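 Also: probe is a biotinylated anti-EGFR antibody binding compounds printed on slides; score combines fluorescence near 667 nm and signal to noise of each spot.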 The settings on record: higher = more signal.

Active and inactive are the calls of the source.

Neurogenic locus notch homolog protein 3 (Homo sapiens), sequence (Q9UM47 whole entry, looked up): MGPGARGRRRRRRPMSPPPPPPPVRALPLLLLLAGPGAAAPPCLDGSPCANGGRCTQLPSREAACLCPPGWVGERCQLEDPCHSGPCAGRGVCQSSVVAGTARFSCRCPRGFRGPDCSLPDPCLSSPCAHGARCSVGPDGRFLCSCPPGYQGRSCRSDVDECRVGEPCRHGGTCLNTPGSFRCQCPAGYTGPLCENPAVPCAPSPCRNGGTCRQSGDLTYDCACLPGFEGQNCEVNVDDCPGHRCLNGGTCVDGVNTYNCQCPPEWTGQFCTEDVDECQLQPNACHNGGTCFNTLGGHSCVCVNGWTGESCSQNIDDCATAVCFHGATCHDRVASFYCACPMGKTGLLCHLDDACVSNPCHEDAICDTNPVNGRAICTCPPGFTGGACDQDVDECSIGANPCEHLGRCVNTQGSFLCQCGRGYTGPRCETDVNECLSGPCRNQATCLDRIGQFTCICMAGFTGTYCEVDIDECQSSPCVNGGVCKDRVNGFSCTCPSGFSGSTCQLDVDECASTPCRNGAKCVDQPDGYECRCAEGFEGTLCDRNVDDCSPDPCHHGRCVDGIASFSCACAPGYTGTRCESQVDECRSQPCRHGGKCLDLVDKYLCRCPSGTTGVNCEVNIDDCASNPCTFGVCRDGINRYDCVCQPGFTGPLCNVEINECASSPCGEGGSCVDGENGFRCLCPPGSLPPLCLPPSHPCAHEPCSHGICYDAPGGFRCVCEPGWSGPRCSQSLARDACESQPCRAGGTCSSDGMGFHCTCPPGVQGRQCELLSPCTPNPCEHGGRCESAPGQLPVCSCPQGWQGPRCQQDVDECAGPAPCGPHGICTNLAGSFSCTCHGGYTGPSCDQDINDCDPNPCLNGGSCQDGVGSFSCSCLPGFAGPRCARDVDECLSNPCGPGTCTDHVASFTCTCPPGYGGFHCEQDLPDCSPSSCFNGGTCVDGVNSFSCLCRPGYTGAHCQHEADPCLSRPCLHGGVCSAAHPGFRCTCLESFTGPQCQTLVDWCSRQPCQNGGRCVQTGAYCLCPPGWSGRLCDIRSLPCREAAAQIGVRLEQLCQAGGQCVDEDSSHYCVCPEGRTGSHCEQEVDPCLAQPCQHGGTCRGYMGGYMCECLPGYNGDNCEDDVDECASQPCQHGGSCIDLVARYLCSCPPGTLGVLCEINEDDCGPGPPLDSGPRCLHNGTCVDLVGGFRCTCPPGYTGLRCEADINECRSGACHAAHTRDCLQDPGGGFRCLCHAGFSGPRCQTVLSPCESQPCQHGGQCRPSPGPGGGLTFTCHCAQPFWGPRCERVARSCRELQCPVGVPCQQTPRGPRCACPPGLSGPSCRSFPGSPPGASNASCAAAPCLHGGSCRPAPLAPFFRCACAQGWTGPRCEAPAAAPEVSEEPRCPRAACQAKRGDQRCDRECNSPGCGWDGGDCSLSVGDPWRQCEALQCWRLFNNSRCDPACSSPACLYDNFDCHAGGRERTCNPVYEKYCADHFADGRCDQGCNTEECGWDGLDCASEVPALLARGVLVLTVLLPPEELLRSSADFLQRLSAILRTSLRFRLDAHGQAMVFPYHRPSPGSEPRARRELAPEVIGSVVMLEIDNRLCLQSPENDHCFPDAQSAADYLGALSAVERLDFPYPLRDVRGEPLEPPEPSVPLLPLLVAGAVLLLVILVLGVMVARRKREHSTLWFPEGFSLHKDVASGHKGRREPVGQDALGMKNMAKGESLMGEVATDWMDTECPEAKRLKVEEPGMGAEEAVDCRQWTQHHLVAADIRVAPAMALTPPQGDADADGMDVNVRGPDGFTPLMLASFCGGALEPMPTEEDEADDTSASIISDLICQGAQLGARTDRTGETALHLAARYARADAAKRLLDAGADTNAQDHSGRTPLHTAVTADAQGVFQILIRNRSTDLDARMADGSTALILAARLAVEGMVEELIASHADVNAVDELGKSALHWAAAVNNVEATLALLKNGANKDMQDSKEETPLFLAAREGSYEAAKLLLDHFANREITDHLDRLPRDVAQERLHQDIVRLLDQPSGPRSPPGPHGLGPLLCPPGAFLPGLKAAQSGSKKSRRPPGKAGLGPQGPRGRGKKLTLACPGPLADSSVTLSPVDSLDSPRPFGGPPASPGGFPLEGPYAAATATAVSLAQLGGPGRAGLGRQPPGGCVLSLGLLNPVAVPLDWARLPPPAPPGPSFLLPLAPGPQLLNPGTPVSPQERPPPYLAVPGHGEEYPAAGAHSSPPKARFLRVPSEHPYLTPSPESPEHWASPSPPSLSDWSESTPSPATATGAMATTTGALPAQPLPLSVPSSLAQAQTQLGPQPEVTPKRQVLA
Pro-neuregulin-1, membrane-bound isoform (Homo sapiens), sequence (Q02297 whole entry, looked up, the tested form may be a part, canonical isoform): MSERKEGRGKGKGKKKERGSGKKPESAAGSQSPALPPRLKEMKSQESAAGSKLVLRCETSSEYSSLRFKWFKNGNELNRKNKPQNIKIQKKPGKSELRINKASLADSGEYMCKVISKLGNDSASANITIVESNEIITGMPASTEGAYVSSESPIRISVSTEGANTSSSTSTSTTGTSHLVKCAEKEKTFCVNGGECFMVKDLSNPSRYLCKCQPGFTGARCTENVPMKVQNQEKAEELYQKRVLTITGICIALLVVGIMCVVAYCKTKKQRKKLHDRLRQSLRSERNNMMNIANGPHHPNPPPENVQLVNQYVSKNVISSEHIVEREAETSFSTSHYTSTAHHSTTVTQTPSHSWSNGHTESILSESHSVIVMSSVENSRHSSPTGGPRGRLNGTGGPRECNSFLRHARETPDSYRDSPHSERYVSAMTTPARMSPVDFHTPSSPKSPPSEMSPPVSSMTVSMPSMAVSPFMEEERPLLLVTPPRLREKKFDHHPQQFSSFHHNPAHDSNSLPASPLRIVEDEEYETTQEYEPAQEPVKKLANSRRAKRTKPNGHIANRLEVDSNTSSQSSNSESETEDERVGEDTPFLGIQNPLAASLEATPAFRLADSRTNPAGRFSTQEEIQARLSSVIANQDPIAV
Torsin-1A-interacting protein 2 (Homo sapiens), sequence (Q8NFQ8 whole entry, looked up): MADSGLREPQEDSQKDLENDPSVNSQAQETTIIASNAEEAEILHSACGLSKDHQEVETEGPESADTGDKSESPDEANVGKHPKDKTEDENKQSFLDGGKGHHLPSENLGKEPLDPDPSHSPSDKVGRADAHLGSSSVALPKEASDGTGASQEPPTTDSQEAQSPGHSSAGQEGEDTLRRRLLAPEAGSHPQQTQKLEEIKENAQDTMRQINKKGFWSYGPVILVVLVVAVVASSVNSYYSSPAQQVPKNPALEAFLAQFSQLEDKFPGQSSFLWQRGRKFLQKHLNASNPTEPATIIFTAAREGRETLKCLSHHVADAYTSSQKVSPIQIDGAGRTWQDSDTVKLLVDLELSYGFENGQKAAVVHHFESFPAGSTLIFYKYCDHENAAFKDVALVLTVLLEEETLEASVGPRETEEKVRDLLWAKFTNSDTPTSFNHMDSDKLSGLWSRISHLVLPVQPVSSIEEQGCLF

On to `COCCCNC(=O)[C@@H]1c2ccccc2C(=O)N(C(C)C)[C@H]1c1ccc(CO)cc1`, for which the composite z-score in assay [1] is 0.312; in [2], 0.355; in [3] it was -0.051; in [4], -0.373; in [5] it was 0.0446; in assay [6], 0.576. In addition, the composite z-score in assay [7] was 0.763; in [9], 0.0241; in assay [10], -0.249; in assay [11], -0.325; in assay [15], -0.719; in assay [17], 0.0321. Also, the composite z-score in assay [18] was 0.523; in assay [19] it was -0.406; in assay [20], -0.02. In addition, the z-score is -0.215 (inactive) in assay [8]; 0.602 (inactive) in [12]; 0.439 (inactive) in assay [13]; 0.395 (inactive) in assay [14]; -0.214 (inactive) in assay [16].

For `CCOC(=O)C1=C[C@@H](C(C)(C)C)N(S(=O)(=O)c2ccc(C)cc2)[C@H]1c1cccc2ccccc12`, the composite z-score in assay [1] is 0.0905; in assay [2] it was -0.0282; in assay [3], -0.0724; in assay [4], 0.0331; in assay [5] it was 1.08; in assay [6] it was 0.541. Besides, the composite z-score in assay [7] is 0.876; in assay [9] it was 0.692; in assay [10], -0.0296; in assay [11], 0.735; in assay [15] it was 2.36; in assay [17], -0.034. For the same molecule, the composite z-score is 0.171 in assay [18], 1.09 in assay [19] and -0.0828 in assay [20]. The z-score in assay [8] is -4.42 (inactive); in assay [12] it was 2.23 (inactive); in [13], 2.75 (inactive); in [14] it was 2.97 (inactive); in assay [16], -0.296 (inactive).

`CC[C@@H]1O[Si](C(C)C)(C(C)C)c2c1cc(-c1cc(C)c(OC)c(C)c1)nc2-c1ccc(Oc2ccccc2)cc1`: the composite z-score in assay [1] was -0.119; in assay [2], -0.259; in assay [3], -0.0881; in assay [4] it was -0.0323; in assay [5] it was 0.0131; in assay [6] it was 0.437. The composite z-score in assay [7] is -0.595; in assay [9], -0.0965; in [10], 0.0808; in assay [11] it was -0.0555; in [15], -0.346; in assay [17], -0.123. The figures for the composite z-score in assay [18], in [19] and in assay [20] were 0.0174, 0.0178 and -0.162, respectively. For the same molecule, the z-score in assay [8] was 0.838 (inactive); in assay [12] it was 0.0662 (inactive); in [13], 0.131 (inactive); in assay [14], -0.798 (inactive); in assay [16] it was -0.333 (inactive).

On to `CCCCC[C@H]1OC[C@@]23C=C(Br)[C@@H](CC12)[C@@]1(CO1)C3=O` (stereo not given in full), for which the composite z-score was -0.41 in [1]; 0.878 in assay [2]; -0.2 in [3]; -0.112 in assay [4]; -0.308 in [5]; -0.556 in assay [6]. Further, the composite z-score was -0.497 in assay [7]; -0.252 in [9]; -0.132 in assay [10]; 0.915 in assay [11]; 0.24 in [15]; -0.231 in [17]. Further, the composite z-score was 0.483 in assay [18], 0.0322 in [19] and -0.122 in assay [20]. Besides, the z-score was 0.201 (inactive) in assay [8]; -1.01 (inactive) in [12]; -6.44 (inactive) in assay [13]; -0.76 (inactive) in [14]; -0.971 (inactive) in assay [16].

Turning to `COC(=O)c1c(CC[C@@H](CO)NC(=O)N2CCC[C@H]2Cn2cc(C3(O)CCCCC3)nn2)oc(C(C)=O)c1C(=O)OC`, the composite z-score in assay [1] was -0.522; in assay [2] it was 0.831; in assay [3], -0.142; in assay [4] it was 0.439; in assay [5], 0.495; in assay [6] it was 1.11. In addition, the composite z-score in [7] was 1.19; in assay [9] it was 0.0512; in assay [10], -0.201; in assay [11], 1.53; in [15], 3.4; in assay [17], -0.124. Moreover, the composite z-score is 0.872 in [18], 0.916 in assay [19] and -0.0097 in [20]. Besides, the z-score in assay [8] was -0.199 (inactive); in assay [12] it was 0.752 (inactive); in assay [13], -0.154 (inactive); in assay [14], -1.28 (inactive); in assay [16], -0.889 (inactive).
